Experimental data: PubChem BioAssay
Records with an inconclusive call do not appear. Calls of active or inactive are those of the source.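 Rule for the calls: active = cell viability at or below a set limit in both duplicate runs, the limit being the all-compound median minus 4 SD (cut at about 23% in these data, passing the limit was not always enough); inconclusive = no clear call, values can overlap the other calls; inactive = the rest.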

assay: viability of HCT116 without oncogenic beta-catenin – human colon tumor cells, pilot screen (AID 823); conditions: HCT116 beta-catenin knockout viability, CellTiter-Glo, 60 h; at 10 µM; active compounds read low;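 note: 0% = wells killed by 20 µM Hyamine and 100% = untreated DMSO cell wells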

| Structure (SMILES) | viability |
| --- | --- |
| CC1NC(=O)NC1CCCCC(=O)O (stereo unspecified) | 109% (inactive) |
| CCc1ccc(NC(=O)C2CC=CCC2C(=O)O)cc1 (stereo unspecified) | 98.1% (inactive) |
| CCN(CCCNC(=O)Cn1cc2c(n1)CCCC2)c1cccc(C)c1 | 86% (inactive) |
| O=C(NC1CCCCCCC1)C1CCC(CNc2c(N3CCCC3)c(=O)c2=O)CC1 (stereo unspecified) | 91.6% (inactive) |
| CNC(=O)CN1C(=O)c2ccccc2S1(=O)=O | 101% (inactive) |
| O=C(O)CCC(C(=O)O)n1c(O)c(C2=c3ccccc3=NC2=O)sc1=S (stereo unspecified) | 97.7% (inactive) |
| CCOc1ccccc1NC(=O)C1CCN(S(=O)(=O)c2ccc(OC)c(OC)c2)CC1 | 95% (inactive) |
| Cc1cc(C)c(S(=O)(=O)Nc2nnc(C)s2)c(C)c1 | 102% (inactive) |
| Cc1ccc(C(c2sc3nc(C)nn3c2O)N2CCN(CCO)CC2)cc1 (stereo unspecified) | 97.8% (inactive) |
| CCN(CC)C(=O)c1sc(NC(=O)c2ccoc2C)c(C(=O)OC)c1C | 83.4% (inactive) |
| Cc1oc2c(c1C(=O)NC(Cc1c[nH]c3ccccc13)C(=O)O)CCCC2 (stereo unspecified) | 100% (inactive) |
| COc1cccc(C2NC(=O)NC(O)(C(F)(F)F)C2C(=O)c2cccnc2)c1OC (stereo unspecified) | 109% (inactive) |
| Cc1noc(C)c1S(=O)(=O)N(CC(=O)Nc1ccc2c(c1)OCO2)c1ccc(C(C)C)cc1 | 96.4% (inactive) |
| COc1ccc(C2CC(=O)N3CN(c4ccc(C)c(Cl)c4)CSC3=C2C#N)cc1 (stereo unspecified) | 90.1% (inactive) |
| O=C(Cc1cccs1)N1CCN(c2ccccn2)CC1 | 93.5% (inactive) |
| O=C(O)CC1C(=O)NCCN1CCCc1ccccc1 (stereo unspecified) | 97.8% (inactive) |
